# In PubChem BioAssay AID651595 (National Center for Advancing Translational Sciences (NCATS), 2012):
# Hit rate of the full screen: of about 1,100 compounds, fewer than 10 were called active. Inconclusive results (about 6%) are left out. Calls follow the shape of the dose curve; as a rule, active = well fitted cell-killing curve with a large enough effect; inconclusive = small, poorly fitted or top-dose-only effect; inactive = flat fitted curve, though single readings scatter. Only a sample is shown. A call without a number means that no potency is given here.
# Experiment: qHTS of Nrf2 Activators: Hit Validation in Cytotox Assay;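 also: compound exposure lasted 24 hours before the ATP readout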
# Settings: Cell viability counter-screen for Nrf2 activator hits; series mostly up to 46.1 µM
# Source text: Many diseases have some form of oxidative stress injury and ties to inflammation, causing a host of problems for the patient. The antioxidant response element (ARE) plays an important role in alleviating the harmful effects of oxidative stress. The antioxidant response element (ARE) is a transcriptional regulatory element involved in the activation of genes coding for a number of antioxidant proteins and detoxifying enzymes. These enzymes work in concert to protect tissues from oxidative insults and chemical toxicities in human hepatocytes and immune cells. The protective effects of ARE activation are primarily triggered through Nrf2 (NF-E2-related factor) binding to and activating AREs. It is known that Nrf2 controls the production of over 250 antioxidant and detoxification proteins (Hu et al., 2006), thereby protecting tissues by increasing cellular antioxidant content and suppressing inflammatory signaling pathways. The transcription factor Nrf2 is a central link between oxidative chemicals, such as phenolic antioxidants and electrophilic compounds, and the activation of ARE. Nrf2 levels are constitutively low as a consequence of its interaction with Keap1, which targets its degradation (Zipper and Mulcahy, 2002). Electrophiles react with key cysteine residues in Keap1, releasing Nrf2 and allowing its translocation to the nucleus. Once within the nucleus, Nrf2 complexes with coactivators such as p300, and binds to the AREs to induce gene transcription of cytoprotective enzymes, resulting in the prevention of toxicity. Activation of Nrf2 protects tissues by increasing cellular antioxidant content and suppressing inflammatory signaling pathways. Identifying novel and potent Nrf2 activators by using the AREc32 cell line to detect ARE activation by small molecules will lead to the identification and development of probes to study protective pathways in multiple tissues. These specific probes are essential to study the ARE pathway, and eventually to determine whether this pathway does activate genes that could protect against a host of diseases, including cardiovascular diseases, obesity, diabetes, Alzheimer's, and Parkinson's disease.
# This project's aim is to identify novel and potent Nrf2 activators by using the AREc32 cell line to detect ARE activation by small molecules, which will lead to the identification and development of probes to study the ARE pathway. Cytotoxic compounds are flagged as active, and inactivity is desired in this assay.
# NIH Chemical Genomics Center [NCGC]
# NIH Molecular Libraries Probe Centers Network [MLPCN]
# Assay Submitter (PI): Curtis Klaassen, University of Kansas Medical Center
# Cell viability after compound treatment was measured using a luciferase-coupled ATP quantitation assay (CellTiter-Glo, Promega) in AREc32_fluc cells. The change of intracellular ATP content indicates the number of metabolically competent cells after compound treatment. AREc32_fluc cells were harvested from T225 flask and resuspended in phenol red free OPTI-MEM medium with 5% FBS. Then 5 microL of 200,000 cells/ml resuspended cells was dispensed into each well of white, solid bottom, 1536-well tissue culture-treated plates using a Multidrop Combi dispenser. After overnight culture at 37 degrees C with 5% CO2, a total of 23 nL of compounds at 7 selected concentrations from the cherry pick or positive control (40 uM stock of CDDO-IM and 2 mM of tBHQ) in DMSO was transferred to each well of the assay plate using a pintool (Kalypsys, San Diego, CA), and the plates were further incubated at 37 degrees C with 5% CO2 for 24 hours. After that, 4 microL of CellTilter-GloTM luminescent substrate mix (Promega) was added to each well. The plate was incubated at room temperature for 30 minutes. The plates were measured on a ViewLux plate reader (PerkinElmer) with clear filter.
# Potency is read from the fitted curve at half-maximal effect.
row,SMILES,Potency
1,C/C(=N\NC(=O)COc1ccccc1[N+](=O)[O-])c1cccs1,inactive
2,O=C(Nc1ccccc1[N+](=O)[O-])C1COc2ccccc2O1 (centres undefined),inactive
3,Nc1ccc2c(c1)Cc1c(F)cccc1-2,inactive
4,CC(C)Nc1ccc(-c2nc(-c3ccco3)no2)cc1[N+](=O)[O-],inactive
5,O=C(N/N=C/c1ccc(-c2cccc([N+](=O)[O-])c2)o1)c1cccs1,inactive
6,O=C(c1nn2c(C(F)(F)F)cc(-c3ccco3)nc2c1Br)N1CCCc2ccccc21,inactive
7,O=C1C(Cl)=C(N2CCN(c3ccccc3[N+](=O)[O-])CC2)C(=O)c2ccccc21,18.4 µM (active)
8,O=C(NC(=S)Nc1nc(-c2ccccc2)cs1)c1cccs1,inactive
9,Cc1ccc(S(=O)(=O)/N=C(/NNC(=O)c2cccc(Cl)c2)c2ccccc2)cc1,inactive
10,Clc1nc(-c2ccccc2)cc(-c2ccccc2)n1,inactive
11,CNc1ccccc(C(=O)/C=C/c2ccccc2OC)c1=O,inactive
12,c1ccc(-c2nc3c4ccccc4ccn3c2Cc2ccsc2)cc1,inactive
13,c1ccc2c(-c3nc4ncccc4o3)cccc2c1,inactive
14,O=c1[nH]ncc(N/N=C\c2cccs2)c1Cl,inactive
15,COc1ccc2[nH]c3c(NCc4ccco4)ncnc3c2c1,inactive
16,N/C(=N\OC(=O)c1ccco1)c1cccc(Br)c1,inactive
17,Brc1ccccc1/C=N/Nc1ccccn1,inactive
18,CS(=O)(=O)Nc1ccc(C(=O)Nc2cccc([N+](=O)[O-])c2)cc1,inactive
19,O=C(NC(=S)Nc1ccc(Br)cn1)c1cccs1,inactive
20,O=C(c1ccccc1)[C@@H]1[C@@H]2C(=O)N(c3ccc(F)cc3)C(=O)[C@@H]2C2CCCN21 (some centres undefined),inactive
21,COc1ccc([N+](=O)[O-])cc1C1NN=C(c2ccccc2O)S1 (centres undefined),inactive
22,O=C(CSc1ccccn1)N/N=C/c1ccccc1[N+](=O)[O-],inactive
23,NC(=O)c1oc2ccccc2c1NC(=O)c1ccco1,inactive
24,COc1cccc(-c2nc3n(n2)CCc2ccccc2-3)c1,inactive

row,SMILES,Potency
1,O=C1C(=Cc2ccccc2[N+](=O)[O-])Cc2ccccc21,inactive
2,O=C(N=Nc1c(O)[nH]c2ccc(Br)cc12)c1ccco1,inactive
3,O=c1oc2ccccc2cc1-c1nc(-c2cccs2)cs1,inactive
4,O=C(/C=C/c1ccc2c(c1)OCO2)c1ccc(O)cc1O,inactive
5,COc1ccc(/C(N)=N/OC(=O)c2cccc([N+](=O)[O-])c2)cc1,inactive
6,Cc1sc2c(c1C)C(=O)NC(c1ccccc1F)N2 (centres undefined),inactive
7,Cc1ccc([N+](=O)[O-])cc1NC(=O)c1ccc(C(C)(C)C)cc1,inactive
8,CCCCn1c(O)c(N=Nc2ccccn2)c2ccccc21,inactive
9,Fc1ccccc1-c1nc(-c2ccc(Cl)cc2)no1,inactive
10,O=C1/C(=C/c2ccccc2O)SC(=S)N1Cc1cccnc1,inactive
11,CC1(C)CC[C@]2(C(=O)n3ccnc3)CC[C@]3(C)[C@H](C(=O)C=C4[C@@]5(C)C=C(C#N)C(=O)C(C)(C)[C@@H]5CC[C@]43C)[C@@H]2C1,8.2 µM (active)
12,CC1CCCCC1NC(=O)COC(=O)c1c2c(nc3ccccc13)/C(=C/c1ccco1)CC2 (centres undefined),inactive
13,c1ccc(-c2cc3c(-n4cccc4)ncnc3o2)cc1,inactive
14,Cc1c(Cl)cccc1NC(=S)NC(=O)c1ccccc1,inactive
15,Cc1ccc(S(=O)(=O)c2nc(S(C)(=O)=O)sc2N2CCC(C)CC2)cc1,inactive
16,O=c1[nH]c(/C(Cl)=C/c2cc(Cl)ccc2O)nc2cc(Cl)ccc12,inactive
17,COc1ccccc1NC(=O)C(=O)Nc1ccccn1,inactive
18,c1ccc(N2CC3COc4ccccc4C3=N2)cc1 (centres undefined),inactive
19,CN1c2ccsc2/C(=N/Nc2ccccc2)CS1(=O)=O,inactive
20,N#CC1CC(c2ccccc2)=NN1c1ccccc1[N+](=O)[O-] (centres undefined),inactive
21,COC(=O)c1c(NC(=O)/C=C/C(=O)O)sc(C)c1-c1ccc(C(C)C)cc1,inactive
22,CCOC(=O)c1ccccc1N/C=C/C(=O)c1cccs1,inactive
23,C(=Cc1cnnc2ccccc12)c1ccccc1,inactive
24,COc1ccccc1Nc1nc2ccccc2n2cnnc12,inactive

row,SMILES,Potency
1,Fc1cc(F)c2nc(Nc3nc4cc5c(cc4s3)OCO5)sc2c1,inactive
2,Cc1[nH]c2ccccc2c1N=Nc1ccccc1F,inactive
3,CCOc1ccccc1NC(=S)NC(=O)c1ccco1,inactive
4,O=C(/C=C/c1ccco1)Nc1cccnc1Cl,inactive
5,Cc1ccc([N+](=O)[O-])c(OCc2ncc(Cl)n2C)c1,inactive
6,O=C(Nc1ccccn1)c1ccc(Cl)c([N+](=O)[O-])c1,inactive
7,O=c1[nH]c(O)c(/C=C2\C=Nc3ccc(Br)cc32)[nH]1,inactive
8,Clc1cccc(Cc2c(-c3ccco3)nc3c4ccccc4ccn23)c1,inactive
9,N#Cc1c(-c2ccco2)cc(-c2ccc(F)cc2)nc1N,inactive
10,O=c1cc(-c2ccccc2Cl)oc2c(Br)ccc(O)c12,inactive
11,O=c1c2ccccc2oc2cc(Br)ccc12,inactive
12,Cc1ccccc1OCC(=O)Nc1ccccc1CO,inactive
13,Clc1ccc(Br)cc1-c1nc(-c2ccncc2)no1,inactive
14,CN1CCCC1CCNc1ccc2c(=O)c3ccccc3oc2c1 (centres undefined),inactive
15,Cn1cnnc1Sc1ccc(/C=C/C(=O)c2ccc(O)cc2)cc1[N+](=O)[O-],inactive
16,CCOC(=O)COn1c(=O)c(-c2ccco2)[n+]([O-])c2ccccc21,inactive
17,NC(=O)c1c(NC(=O)c2ccco2)sc2c1CCC2,inactive
18,Cc1ccc2ccc(C3C(=O)c4ccccc4C3=O)nc2c1,inactive
19,COC(=O)c1sccc1NC(=O)c1cccc(OC)c1,inactive
20,COc1c(C(=O)Nc2nnc(C3CC3)s2)csc1Cl,inactive
21,O=[N+]([O-])c1ccc(/C=[N+](\[O-])[C@@H]2CCCC[C@@H]2/[N+]([O-])=C/c2ccc([N+](=O)[O-])o2)o1,18.4 µM (active)
22,CC(C)CCn1c(O)c(N=Nc2ccccn2)c2ccccc21,inactive
23,CCOC(=O)N/N=C\C=C\c1ccco1,inactive
24,O=C(/C=C/c1ccco1)Nc1cccc(S(=O)(=O)N2CCOCC2)c1,inactive

row,SMILES,Potency
1,O=C(Nc1ccccn1)Nc1ccccc1Cl,inactive
2,c1cncc(-c2noc(-c3cccc4ccccc34)n2)c1,inactive
3,COC(=O)c1c(NC(=O)c2ccco2)sc(C)c1C,inactive
4,O=C(Cn1cnc2scc(-c3cccc([N+](=O)[O-])c3)c2c1=O)NCc1ccco1,inactive
5,Nc1c(Cl)cc(N=Nc2ccccc2)cc1Cl,inactive
6,O=C(Nc1nc2ccc(F)cc2s1)c1ccc([N+](=O)[O-])o1,inactive
7,O=C(N/N=C\c1ccco1)Nc1cccc(Cl)c1,inactive
8,COc1ccc(C=O)cc1OS(=O)(=O)c1ccccc1[N+](=O)[O-],inactive
9,S=C(NNc1ccc2ccccc2c1)NC1CCCCC1,inactive
10,CCOC(=O)c1c(-c2ccco2)csc1NC(=O)CSc1nnc(N)s1,inactive
11,COc1cc(/C=N/Nc2nc3ccccc3s2)ccc1OC(=O)c1ccccc1F,inactive
12,Cc1cc(=O)oc2c(C(=O)/C=C\c3cccs3)c(O)ccc12,inactive
13,N#C/C(=C1/C(=O)Nc2ccc(Br)cc21)c1ccccn1,inactive
14,CC(/C=N/NC(=O)Cc1cccn1C)=C\c1ccco1,inactive
15,O=C(Nc1ccccn1)c1csc2c1CCCC2,inactive
16,O=C(/C=C/c1ccccc1Cl)Nc1nc(-c2cccs2)ns1,inactive
17,O=C(Nc1cc(-c2nc3cc(Cl)ccc3o2)ccc1Cl)c1ccco1,inactive
18,O=C(/C(C=Nc1ccc(F)cc1)=C(/O)c1ccco1)C(F)(F)F,inactive
19,Cc1ccc(N=C2NC(=O)S/C2=C\c2ccco2)cc1,inactive
20,COc1ccccc1C=Cc1ccnc2ccccc12,inactive
21,Cc1csc(NC(=O)/C=C/c2ccco2)n1,inactive
22,N#C/C(=C\c1ccc([N+](=O)[O-])o1)c1nc2ccccc2[nH]1,20.6 µM (active)
